These results are taken from PubChem BioAssay.

SMILES strings stand for the structures. Calls of active or inactive are those of the source.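 Rule for the calls, unless noted: active = fluorescence slope higher than the sample average by over 3 SD (cut at about -0.22 in these data, passing the limit was not always enough); inactive = the rest.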

Test [1] in a line: inhibitors of TNFa-induced NFkB p65 translocation, primary screen, imaging, HUVEC, MLSMR starter and 10KST1 sets (AID 438;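 active = inhibition above 20% together with a positive visual image hit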;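 note: compound added about 3h40 before a 20 min TNFalpha stimulation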;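 for inhibition: signal is the nuclear over cytoplasmic p65 intensity ratio per well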). The following applies: HUVEC TNFa-induced p65 nuclear translocation; cell count: measured here: nuclei count (cytotoxicity indicator), at 2.08 µM; inhibition: at 2 µM, stronger effect = higher value, 0% TNFa-plus-vehicle, 100% no-TNFa wells.
Test [2] in a line: reduction of polyQ htt aggregates in cells – imaging, exon1htt(103Q)mCFP cells, high-content imaging, primary screen (AID 483;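 active = visual image review flags a hit and inhibition of aggregation exceeds 20%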;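 note: compound exposure lasted 3 days before fixation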;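 for nuclei count: percent of the per-plate median nuclei count of sample wells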). The conditions noted are these: exon1htt(103Q)mCFP cell line, aggregate imaging, at 2 µM; inhibition of aggregation: stronger effect = higher value; nuclei count: measured here: cell count, toxicity.
Test [3] can be described thus: endothelial E-selectin expression blockers – imaging, HUVEC, immunofluorescence, MLSMR starter and 10KST1 sets, primary screen (AID 487;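 active = visually confirmed hit in the image check and inhibition above 20%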;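 for inhibition: signal is fraction of cell area covered by stained E-selectin grains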;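 for nuclei count: 100% = median nuclei count of all wells on the same plate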). The conditions noted are these: HUVEC TNFalpha-induced E-selectin immunofluorescence imaging, at 2 µM; inhibition: stronger effect = higher value; nuclei count: measured here: cell number, toxicity.
The target in test [4] is Voltage-gated potassium channel subunit beta-2 (Rattus norvegicus) (UniProt P62483). Briefly: inhibitors of rat Kvbeta2 reductase activity – biochemical, NADPH fluorescence, primary screen (AID 622).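 Note: slope of raw intensity against log time taken from 70 to 1610 s.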 The conditions noted are these: recombinant KvBeta, 4-cyanobenzaldehyde reduction, at 10 µM, stronger effect = higher value.
Voltage-gated potassium channel subunit beta-2 (Rattus norvegicus), sequence (P62483 whole entry, looked up): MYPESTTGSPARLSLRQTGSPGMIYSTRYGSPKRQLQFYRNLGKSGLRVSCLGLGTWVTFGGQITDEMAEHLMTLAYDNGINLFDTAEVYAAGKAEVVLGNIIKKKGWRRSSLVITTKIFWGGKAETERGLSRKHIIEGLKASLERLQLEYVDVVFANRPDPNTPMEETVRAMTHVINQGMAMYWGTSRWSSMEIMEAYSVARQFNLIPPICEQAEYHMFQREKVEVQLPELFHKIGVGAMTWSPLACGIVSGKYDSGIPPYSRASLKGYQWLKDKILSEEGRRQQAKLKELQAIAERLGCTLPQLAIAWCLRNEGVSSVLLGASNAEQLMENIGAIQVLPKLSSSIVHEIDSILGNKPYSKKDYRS
For test [5] the target is unchanged. Briefly: enhancers of rat Kvbeta2 NADPH turnover – biochemical, NADPH fluorescence, primary screen (AID 623;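 active = NADPH fluorescence slope more negative than the mean of all samples by about 3 SD, 99.7% confidence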;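 note: fluorescence intensity change per second fitted from 20 to 320 s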). The following applies: Recombinant KvBeta, NADPH fluorescence decrease slope, 10 min; at 10 µM; stronger effect = lower value.
Test [6] deals with Alpha-2C adrenergic receptor (Homo sapiens) (UniProt P18825). Kind of test: compounds altering alpha2C-coupled GIRK flux – cell-based, HEK293 alpha2C/GIRK1/2, thallium flux, primary screen (AID 624;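 active = fluorescence slope after compound addition differing from the mean of all screened samples at 99.7% confidence, in either direction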;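 note: slope of fluorescence ratio to pre-addition baseline per second over 15 to 24 s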). The conditions noted are these: thallium flux BTC fluorescence, at 10 µM, actives lie on both sides.
Alpha-2C adrenergic receptor (Homo sapiens), sequence (P18825 whole entry, looked up): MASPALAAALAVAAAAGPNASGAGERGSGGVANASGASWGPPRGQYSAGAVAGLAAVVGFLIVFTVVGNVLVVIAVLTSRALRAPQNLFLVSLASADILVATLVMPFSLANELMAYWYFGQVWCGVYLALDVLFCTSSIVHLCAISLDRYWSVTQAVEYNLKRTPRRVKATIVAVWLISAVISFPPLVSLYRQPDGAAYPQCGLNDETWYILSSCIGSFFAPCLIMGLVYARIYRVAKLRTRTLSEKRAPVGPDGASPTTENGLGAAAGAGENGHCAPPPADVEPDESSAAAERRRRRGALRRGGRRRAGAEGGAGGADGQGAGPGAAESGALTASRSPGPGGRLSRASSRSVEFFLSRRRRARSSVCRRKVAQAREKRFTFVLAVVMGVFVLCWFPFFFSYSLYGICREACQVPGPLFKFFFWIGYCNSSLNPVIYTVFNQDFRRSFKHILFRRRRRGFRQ
Test [7] is described as follows: blockers of RIG-like receptor reporter activation – cell-based, Sendai virus stimulus, luciferase, 10K MLSCN set, TLR/RLR signaling modifier project, primary screen (AID 602276;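 active = inhibition at or above 50% at 10 µM; inactive = inhibition below 50%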;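 note: firefly luciferase from ISG56 promoter only with Renilla not read in this screen; 0% = Sendai virus plus DMSO and 100% = medium plus DMSO without virus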). The conditions noted are these: HEK293 RL24 IRF3 luciferase reporter, at 10 µM, stronger effect = higher value.
A short description of test [8]: TLR3 IRF3 reporter activation blockers – cell-based, poly I:C stimulus, luciferase, 10K MLSCN set, primary screen (AID 602277;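 active = inhibition of the reporter signal at or above 50%; inactive = inhibition below 50%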). The following applies: HEK293-TLR3 RL24 IRF3 luciferase reporter, at 10 µM, stronger effect = higher value. (In general: Reporter assays use an easily measured gene product as a stand-in for the process of interest.)

For the compound `COc1cccc(-c2csc3nnc(SCC(=O)c4ccc(NC(C)=O)cc4)n23)c1`, the cell count in test [1] was 452. In addition, the inhibition in test [1] is 0% (inactive); in test [3], -116% (inactive); in test [7] it was 8.19% (inactive); in test [8] it was 17.5% (inactive). In addition, the inhibition of aggregation in test [2] was 21.2% (inactive). Besides, the figures for the nuclei count in test [2] and in test [3] were 106% and 176%, respectively. Besides, the fluorescence slope in test [4] was -0.47 (inactive). Besides, the NADPH fluorescence slope in test [5] was 0.000104 (inactive). Besides, the slope in test [6] was 0.00779 (inactive).
As to `Cc1nc2ccccc2c2oc(C(=O)N3CCC(N4CCCCC4)CC3)cc12`, in test [1], the cell count turned out to be 591. The inhibition in test [1] was -4.4% (inactive); in test [3] it was -12.1% (inactive); in test [7] it was -0.549% (inactive); in test [8] it was 24% (inactive). Also, in test [2], the inhibition of aggregation was -14.4% (inactive). The nuclei count in test [2] was 100%; in test [3], 119%. The fluorescence slope in test [4] is -0.602 (inactive). Besides, the NADPH fluorescence slope in test [5] was -3.1e-05 (inactive). For the same compound, the slope in test [6] was 0.00619 (inactive).
Consider `CC(C)CNC(=O)C1CC(=O)OC12CCCCC2` (centres undefined), for which the cell count in test [1] is 661. For the same compound, the inhibition in test [1] was -32.6% (inactive); in test [3] it was -18.4% (inactive); in test [7], 12.4% (inactive); in test [8], 19.6% (inactive). Moreover, in test [2], the inhibition of aggregation was 4.3% (inactive). Further, the nuclei count is 96.4% in test [2] and 107% in test [3]. Moreover, in test [4], the fluorescence slope was -0.594 (inactive). In test [5], the NADPH fluorescence slope is -6.1e-05 (inactive). For the same compound, in test [6], the slope is 0.00558 (inactive).
Take `O=C(Cc1cccs1)NCc1ccc(F)cc1`: the cell count in test [1] stood at 458. Moreover, the inhibition in test [1] is 2.4% (inactive); in test [3] it was 56.1% (active); in test [7], -18.8% (inactive); in test [8], -36.3% (inactive). Also, in test [2], the inhibition of aggregation is 10.1% (inactive). For the same compound, the nuclei count turned out to be 107% in test [2] and 93.3% in test [3]. For the same compound, in test [4], the fluorescence slope was -0.408 (inactive). In addition, the NADPH fluorescence slope in test [5] is -3.6e-06 (inactive). For the same compound, the slope in test [6] was 0.00459 (inactive).
On to `Cc1cc(Cl)ccc1OCCCC(=O)NO`, for which the cell count in test [1] stood at 375. The inhibition in test [1] was 0.8% (inactive); in test [3], -31.4% (inactive); in test [7], 9.52% (inactive); in test [8], -4.29% (inactive). Besides, in test [2], the inhibition of aggregation was -15% (inactive). The figures for the nuclei count in test [2] and in test [3] were 65.5% and 108%, respectively. The fluorescence slope in test [4] is -0.31 (inactive). Further, in test [5], the NADPH fluorescence slope was -1.1e-05 (inactive). Moreover, in test [6], the slope is 0.00525 (inactive).
Regarding `CCOC(=O)Cc1nnc2c(Nc3ccc(C)cc3)nc3nonc3n12`, in test [1], the cell count came out at 352. Also, the inhibition was 1% (inactive) in test [1], 6.7% (inactive) in test [3], 23.5% (inactive) in test [7] and 34.9% (inactive) in test [8]. Further, the inhibition of aggregation in test [2] was 15% (inactive). In addition, the nuclei count in test [2] amounted to 87.3%; in test [3] it was 83%. In addition, in test [4], the fluorescence slope is -0.612 (inactive). Moreover, the NADPH fluorescence slope in test [5] was -1.4e-05 (inactive). Besides, the slope in test [6] was 0.00447 (inactive).
As to `CC1Cc2nc(SCC(=O)Nc3nccs3)n(C)c(=O)c2S1` (centres undefined), in test [1], the cell count worked out at 584. For the same compound, the inhibition is 12% (inactive) in test [1], -23.5% (inactive) in test [3], 11.6% (inactive) in test [7] and 28.2% (inactive) in test [8]. For the same compound, the inhibition of aggregation in test [2] is 12.8% (inactive). The figures for the nuclei count in test [2] and in test [3] were 109% and 111%, respectively. Also, the fluorescence slope in test [4] was -0.539 (inactive). Besides, the NADPH fluorescence slope in test [5] is -2.7e-05 (inactive). Further, the slope in test [6] was 0.00648 (inactive).
As for `Cc1nn(C(=O)c2ccoc2C)c(N)c1-c1ccccc1`, the cell count in test [1] was found to be 764. Further, the inhibition in test [1] is -1.1% (inactive); in test [3] it was -25.3% (inactive); in test [7], -27.9% (inactive); in test [8], -123% (inactive). In test [2], the inhibition of aggregation was -13.8% (inactive). Moreover, the nuclei count in test [2] was 132%; in test [3], 116%. Besides, in test [4], the fluorescence slope is -0.534 (inactive). The NADPH fluorescence slope in test [5] was -4.2e-05 (inactive). Further, the slope in test [6] was 0.007 (inactive).
On to `CCOC(=O)c1[nH]nc(N)c1NC(=O)c1ccc(Cl)cc1Cl`, for which the cell count in test [1] came to 554. For the same compound, the inhibition is -4.9% (inactive) in test [1], -238% (inactive) in test [3], -16.4% (inactive) in test [7] and -22.5% (inactive) in test [8]. Further, the inhibition of aggregation in test [2] is 3.8% (inactive). For the same compound, the nuclei count came to 99.2% in test [2] and 134% in test [3]. For the same compound, the fluorescence slope in test [4] is -0.456 (inactive). The NADPH fluorescence slope in test [5] was 8.2e-05 (inactive). In test [6], the slope is 0.00589 (inactive).
For the compound `O=C(CCc1ccccc1)Nc1ccncc1`, the cell count in test [1] turned out to be 412. Further, the inhibition in test [1] is 1% (inactive); in test [3] it was -273% (inactive); in test [7], -2.19% (inactive); in test [8] it was 11.2% (inactive). For the same compound, the inhibition of aggregation in test [2] is 7.9% (inactive). Also, the nuclei count in test [2] amounted to 94.1%; in test [3], 118%. The fluorescence slope in test [4] is -0.446 (inactive). In addition, the NADPH fluorescence slope in test [5] is -1.1e-05 (inactive). Also, in test [6], the slope is 0.00342 (inactive).
`CC1(C)OC(=O)C(=CNC(CCC(N)=O)C(=O)O)C(=O)O1` (centres undefined): the cell count in test [1] was 679. Further, the inhibition in test [1] was 3.6% (inactive); in test [3] it was -16.8% (inactive); in test [7], -19% (inactive); in test [8], -5.5% (inactive). The inhibition of aggregation in test [2] is 0.3% (inactive). For the same compound, the values for the nuclei count in test [2] and in test [3] were 117% and 108%, respectively. The fluorescence slope in test [4] is -0.611 (inactive). Further, in test [5], the NADPH fluorescence slope is -9.2e-07 (inactive). The slope in test [6] was 0.00611 (inactive).
As for `CCCSc1nnc(N2C(=O)CC(c3ccsc3)C3=C2CCCC3=O)s1` (centres undefined), in test [1], the cell count was determined as 640. The inhibition in test [1] was -5.3% (inactive); in test [3], -39.5% (inactive); in test [7], 5.11% (inactive); in test [8], 26.4% (inactive). The inhibition of aggregation in test [2] was 24.3% (inactive). Also, the results for the nuclei count in test [2] and in test [3] were 90.4% and 102%, respectively. The fluorescence slope in test [4] is -0.558 (inactive). The NADPH fluorescence slope in test [5] is -3.6e-05 (inactive). Further, in test [6], the slope is 0.00697 (inactive).
On to `Cc1ccc(S(=O)(=O)NCC(=O)N(CC(=O)NC2CCCCC2)Cc2ccco2)cc1`, for which the cell count in test [1] was found to be 294. Also, the inhibition in test [1] was 8.1% (inactive); in test [3] it was -54.4% (inactive); in test [7], 8.19% (inactive); in test [8], 20% (inactive). In test [2], the inhibition of aggregation was 12.7% (inactive). Also, the nuclei count in test [2] amounted to 97.1%; in test [3], 110%. For the same compound, the fluorescence slope in test [4] is -0.431 (inactive). Further, the NADPH fluorescence slope in test [5] is -4.7e-05 (inactive). Further, the slope in test [6] is 0.00754 (inactive).
With `Cc1cc(C(=O)NCc2cccnc2)n(-c2ccccc2)n1`, the cell count in test [1] was determined as 613. The inhibition in test [1] was -0.9% (inactive); in test [3], -82.8% (inactive); in test [7] it was -0.216% (inactive); in test [8], 8.35% (inactive). Further, the inhibition of aggregation in test [2] was -20.8% (inactive). Also, the nuclei count in test [2] worked out at 103%; in test [3] it was 127%. For the same compound, the fluorescence slope in test [4] was -0.546 (inactive). Besides, in test [5], the NADPH fluorescence slope is -1.4e-05 (inactive). For the same compound, the slope in test [6] was 0.00657 (inactive).

A word on the inhibition: it is the relative decrease from the control value, in per cent.
